Source: PubChem BioAssay AID1159580 (chemical genetic matrix, 2015)
Several values for one entry are separate records, joined by “and”; a condition that tells them apart may be missing. Equal values may be shown once. In all, about 5,500 compounds went through this assay and about 2,000 (36%) were called active. About 18% were inconclusive and are not listed. No stated cut-off is given here; in the data, active means normalized growth mostly below about 0.91 (no sharp cut-off); inconclusive means no clear call, values can overlap the other calls; inactive means mostly above about 0.92. The list shows a part of the results.

Assay: chemical genetic growth profiling, strain panel (AID 1159580);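 further: tested at 20 µM; growth read once vehicle control cultures reached saturation at 30 °C; 1 = growth at the plate median or of vehicle wells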
Conditions: S. cerevisiae deletion strains, growth OD

Measured: normalized growth

COc1ccc(/C=C/c2cc(O)cc(O)c2)cc1
0.709 (active) and 0.967 (inactive): locus YJL095W, strain BCK1, stronger effect = lower value
active: locus YDL074C, strain BRE1, stronger effect = lower value 0.725 | locus YDL192W, strain arf1, stronger effect = lower value 0.729 | locus YDR101C, strain arx1, stronger effect = lower value 0.878 | locus YDR502C, strain sam2, stronger effect = lower value 0.846 | locus YEL061C, strain CIN8, stronger effect = lower value 0.864 | locus YER167W, strain BCK2, stronger effect = lower value 0.872 | locus YGL086W, strain mad1, stronger effect = lower value 0.854 | locus YGR078C, strain PAC10, stronger effect = lower value 0.803 | locus YGR135W, strain pre9, stronger effect = lower value 0.86 | locus YGR252W, strain gcn5, stronger effect = lower value 0.687 | locus YHR129C, strain ARP1, stronger effect = lower value 0.857 | locus YHR200W, strain rpn10, stronger effect = lower value 0.879 | locus YIL066C, strain RNR3, stronger effect = lower value 0.841
0.863 (active) and 1.04 (inactive): locus YHR030C, strain SLT2, stronger effect = lower value
inactive: locus YAL021C, strain ccr4, stronger effect = lower value 0.984 | locus YAL026C, strain drs2, stronger effect = lower value 1.01 | locus YAL030W, strain snc1, stronger effect = lower value 1.01 | locus YBL061C, strain skt5, stronger effect = lower value 1.01 | locus YBR009C, strain hhf1, stronger effect = lower value 1 | locus YBR021W, strain FUR4, stronger effect = lower value 0.949 | locus YBR023C, strain chs3, stronger effect = lower value 1 | locus YBR171W, strain sec66, stronger effect = lower value 1.02 | locus YBR229C, strain ROT2, stronger effect = lower value 0.978 | locus YBR231C, strain swc5, stronger effect = lower value 1 | locus YBR279W, strain paf1, stronger effect = lower value 1 | locus YCL011C, strain gbp2, stronger effect = lower value 0.991 | locus YCL016C, strain dcc1, stronger effect = lower value 1 | locus YCL029C, strain bik1, stronger effect = lower value 0.931 | locus YCL061C, strain MRC1, stronger effect = lower value 0.999 | locus YCL069W, strain vba3, stronger effect = lower value 1.01 | locus YCR088W, strain abp1, stronger effect = lower value 1 | locus YDL005C, strain med2, stronger effect = lower value 1.01 | locus YDL035C, strain GPR1, stronger effect = lower value 0.868 | locus YDL040C, strain nat1, stronger effect = lower value 1.01 | locus YDL101C, strain DUN1, stronger effect = lower value 0.949 | locus YDL134C, strain PPH21, stronger effect = lower value 0.895 | locus YDL185W, strain tfp1, stronger effect = lower value 0.976 | locus YDR001C, strain nth1, stronger effect = lower value 1.01 | locus YDR069C, strain doa4, stronger effect = lower value 1.02 | locus YDR137W, strain rgp1, stronger effect = lower value 1.02 | locus YDR159W, strain sac3, stronger effect = lower value 1.01 | locus YDR162C, strain NBP2, stronger effect = lower value 0.866 | locus YDR195W, strain ref2 1.06 | locus YDR297W, strain sur2, stronger effect = lower value 1 | locus YDR318W, strain mcm21, stronger effect = lower value 0.919 | locus YDR334W, strain swr1, stronger effect = lower value 1.02 | locus YDR335W, strain msn5, stronger effect = lower value 0.999 | locus YDR388W, stronger effect = lower value 0.962 | locus YDR392W, strain spt3, stronger effect = lower value 0.982 | locus YEL003W, strain gim4, stronger effect = lower value 1.01 | locus YEL037C, strain rad23, stronger effect = lower value 1.01 | locus YEL061C, strain CIN8 (second series), stronger effect = lower value 1.01 | locus YER015W, strain faa2, stronger effect = lower value 0.998 | locus YER016W, strain bim1, stronger effect = lower value 1.01 | locus YER110C, stronger effect = lower value 0.956 | locus YER111C, strain swi4, stronger effect = lower value 1.01 | locus YER155C, strain BEM2 (second series), stronger effect = lower value 1 | locus YER155C, strain BEM2, stronger effect = lower value 0.945 | locus YFR010W, strain ubp6, stronger effect = lower value 1.01 | locus YGL078C, strain dbp3, stronger effect = lower value 0.946 | locus YGL167C, strain pmr1, stronger effect = lower value 1.01 | locus YGL173C, strain kem1, stronger effect = lower value 1.02 | locus YGL227W, strain vid30, stronger effect = lower value 1.01 | locus YGL240W, strain doc1, stronger effect = lower value 1 | locus YGL248W, strain PDE1, stronger effect = lower value 0.907 | locus YGL253W, strain hxk2, stronger effect = lower value 1.01 | locus YHR013C, strain ard1, stronger effect = lower value 1 | locus YHR027C, strain rpn1, stronger effect = lower value 0.998 | locus YHR079C, strain IRE1 (second series), stronger effect = lower value 0.974 | locus YHR079C, strain IRE1, stronger effect = lower value 1.01 | locus YHR094C, strain hxt1, stronger effect = lower value 0.96 | locus YHR142W, strain chs7, stronger effect = lower value 0.99 | locus YIL073C, strain SPO22, stronger effect = lower value 0.896 | locus YIL125W, strain kgd1, stronger effect = lower value 0.955 | locus YIR030C, strain dcg1, stronger effect = lower value 0.957 | locus YJL092W, strain hpr5, stronger effect = lower value 1.01 | locus YJL095W, strain BCK1 (second series), stronger effect = lower value 1.01 | locus YJL115W, strain asf1, stronger effect = lower value 1.01 | locus YJL129C, strain trk1, stronger effect = lower value 0.986 | locus YJL134W, strain LCB3, stronger effect = lower value 0.983 | locus YJL154C, strain vps35, stronger effect = lower value 1.01 | locus YJL164C, strain tpk1, stronger effect = lower value 0.986 | locus YJL166W, strain qcr8, stronger effect = lower value 1 | locus YJL168C, strain set2, stronger effect = lower value 0.969 | locus YJL187C, strain SWE1 (second series), stronger effect = lower value 0.89 | locus YJL187C, strain SWE1, stronger effect = lower value 0.997
